From PubChem BioAssay AID1851 (National Center for Advancing Translational Sciences (NCATS), 2009)
Screen size: about 16,000 compounds; about 5,100 (32%) were called active. About 25% were inconclusive and are not listed. The call rests on the fitted dose curve; in most records, active means well fitted curve in the direction sought with a large enough effect; inconclusive means small, poorly fitted or top-dose-only effect, or effect the other way; inactive means no such curve, though single readings can be large or run the other way. The list shows a part of the results.

Target: Cytochrome P450 3A4 (Homo sapiens) (UniProt P08684)
Sequence (P08684 whole entry, looked up): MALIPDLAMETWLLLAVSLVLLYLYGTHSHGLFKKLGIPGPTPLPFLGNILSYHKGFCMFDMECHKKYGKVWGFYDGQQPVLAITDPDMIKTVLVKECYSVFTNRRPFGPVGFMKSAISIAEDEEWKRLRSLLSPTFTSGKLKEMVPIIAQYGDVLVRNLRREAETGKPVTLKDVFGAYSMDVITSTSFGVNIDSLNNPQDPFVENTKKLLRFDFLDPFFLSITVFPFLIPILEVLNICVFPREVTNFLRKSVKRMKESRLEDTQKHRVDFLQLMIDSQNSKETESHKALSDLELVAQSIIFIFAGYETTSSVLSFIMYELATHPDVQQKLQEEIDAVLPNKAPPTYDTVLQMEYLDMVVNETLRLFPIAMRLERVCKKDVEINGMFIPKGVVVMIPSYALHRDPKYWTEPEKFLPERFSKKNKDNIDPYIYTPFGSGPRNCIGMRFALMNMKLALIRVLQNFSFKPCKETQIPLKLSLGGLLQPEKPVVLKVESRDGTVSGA
Test: Cytochrome panel assay with activity outcomes
Settings: recombinant CYP, pro-luciferin dealkylation, luminescence, p450-cyp3a4; series mostly up to 57.1 µM
On the % scale 0 is the no-effect control and ±100 the full control effect.

| Compound | activity, negative = inhibition | AC50 |
| --- | --- | --- |
| Cc1cc(C)c(S(=O)(=O)NCC2CCC(C(=O)NCc3ccc4c(c3)OCO4)CC2)c(C)c1 (configuration not stated) | – | 0.891 µM (active) |
| NC(=O)c1cc[n+](CC2=C(C(=O)[O-])N3C(=O)[C@@H](NC(=O)Cc4cccs4)[C@@H]3SC2)cc1 | – | inactive |
| CC(C)(C)NS(=O)(=O)c1ccc(NC(=O)c2cc(-c3ccccc3)nc3ccccc23)cc1 | – | inactive |
| COc1ccc(NC(=O)N2CC[C@@]3(CCCN(C(C)=O)C3)C2)cc1 | – | inactive |
| CS(=O)(=O)N1CCC2(CCN(c3ccccc3)CC2)CC1 | – | inactive |
| CC(C)CO/N=C1/C[C@@H](O)[C@@H](O)[C@@H]2[C@@H]3C(=O)N([C@@H](C)c4ccccc4)C(=O)[C@H]3CC[C@@H]12 | -29.6% [at 11.4 µM] (inactive) | – |
| CN(C)CCC=C1c2ccccc2C=Cc2ccccc21 | – | inactive |
| c1csc(CNc2ncncc2-c2ccoc2)c1 | – | 2 µM (active) |
| Cc1ccc(C(=O)NC2CCCCC2)cc1 | – | inactive |
| O=C(CN1C(=O)C2C3C=CC(C3)C2C1=O)Nc1ccc2c(c1)OCCO2 (configuration not stated) | – | 25.1 µM (active) |
| Cc1cnc(CNc2cc(-c3ccc(C(=O)N(C)C)cc3)ncn2)cn1 | – | inactive |
| Cc1ccc(Cn2nc(C)c(NC(=O)c3cc(-c4ccco4)on3)c2C)cc1 | – | 2.24 µM (active) |
| O=C(O)/C=C\C(=O)Nc1ccc2c(c1)C(=O)c1cc(F)ccc1-2 | – | 3.16 µM (active) |
| NS(=O)(=O)c1ccc(N=Nc2ccc(O)c(C(=O)O)c2)cc1 | -11.8% [at 11.4 µM] (inactive) | – |
| N/C(=N\c1nc2ccccc2o1)NC(=O)c1ccccc1F | – | inactive |
| CC(C)c1ccc(/C=C2\C=C(c3ccc4ccccc4c3)OC2=O)cc1 | -9.49% [at 11.4 µM] (inactive) | – |
| O=C1c2c(O)cc(O)cc2O[C@@H](c2ccc(O)c(O)c2)[C@H]1O | – | 10 µM (active) |
| COc1ccc(COC2OC[C@]3(C)[C@H]4C5=C(CN3C(=O)OC(C)(C)C)[C@H](C)C(CO)C(CO)C5CC[C@@H]24)cc1 (some centres not stated) | – | 7.94 µM (active) |
| CCC(=O)[C@@H](c1ccccc1)c1ccccn1 | -1.45% [at 11.4 µM] (inactive) | – |

| Compound | activity, negative = inhibition | AC50 |
| --- | --- | --- |
| Clc1ccc2c(c1)C(c1cccs1)=NNC(c1cccnc1)=N2 | – | 10 µM (active) |
| CC1Cc2ccccc2N1C(=O)C1CCCCN1S(=O)(=O)c1ccccc1 (configuration not stated) | – | 7.94 µM (active) |
| Cc1ccc(-c2ccc(=O)n(CC(=O)NCCN(C)C)n2)cc1 | – | inactive |
| O=C(O)[C@@H]1[C@@H](C(=O)Nc2ncccn2)[C@@H]2C=C[C@@H]1O2 | -13% [at 11.4 µM] (inactive) | – |
| O=C(NCC1CCCO1)C1c2ccccc2C(=O)N1Cc1ccc2c(c1)OCO2 (configuration not stated) | – | 1.41 µM (active) |
| CCC/C=C(\CCC)C(NP(=O)(c1ccccc1)c1ccccc1)c1ccc(-c2ccccc2)cc1 (configuration not stated) | – | 3.98 µM (active) |
| Cc1ccc(NC(=O)Nc2nc(-c3ccc(C)s3)cs2)cc1 | -0.444% [at 2.29 µM] (inactive) | – |
| O=C(O)Cc1cc(I)c(Oc2ccc(O)c(I)c2)c(I)c1 | – | inactive |
| COc1ccccc1CNC(=O)CCCn1c(=O)c2ccccc2n(CC(=O)NC2CCCC2)c1=O | – | 4.47 µM (active) |
| CC(C)(Oc1ccc(Cl)cc1)C(=O)Nc1ccncc1 | – | 0.794 µM (active) |
| O=C(CSc1nnc(-c2ccc(Cl)cc2Cl)n1C1CCCCC1)NC1CCS(=O)(=O)C1 (configuration not stated) | – | 10 µM (active) |
| O=c1n(CCCN2CCN(c3cccc(Cl)c3)CC2)nc2ccccn12 | – | inactive |
| Oc1ccc(OCc2ccccc2)cc1 | – | inactive |
| O=C1NC(O)=NC1(c1ccccc1)c1ccccc1 | – | inactive |
| OCCN=C1CCCc2c1[nH]c1ccc(Br)cc21 | – | inactive |
| O=c1sc2ccccc2n1CCCOc1ccccc1 | – | 17.8 µM (active) |
| O=C(Nc1ccccc1)N(Cc1ccccc1)CC(O)C(F)(F)F (configuration not stated) | – | inactive |
| O=C(c1cccc(F)c1)N1CCC2(CCN(Cc3ccccc3)CC2)CC1 | – | inactive |
| CCOC(=O)c1c(C)oc2c1cc(O)c1ccccc12 | – | 14.1 µM (active) |

| Compound | activity, negative = inhibition | AC50 |
| --- | --- | --- |
| CS(=O)(=O)Nc1cccc(-c2nccc(-n3ccnc3)n2)c1 | – | 1.58 µM (active) |
| COc1ccc(CNc2ccnc(-c3ccc4c(c3)OCO4)n2)c(OC)c1 | – | 1 µM (active) |
| COC(=O)Nc1nc2ccc(C(=O)c3ccccc3)cc2[nH]1 | -1.41% [at 25.6 µM] (inactive) | – |
| CCCCOC(OCCCC)[C@H](O)CSc1ccc2ccccc2c1 | – | 5.01 µM (active) |
| Cc1n[nH]c2ccccc2c1=O | -6.8% [at 11.4 µM] (inactive) | – |
| COc1ccc(-c2cc(-c3cc(F)ccc3O)[nH]n2)cc1OC | – | 20 µM (active) |
| CCCCc1ccc(NC(=S)NCc2cccs2)cc1 | -10% [at 2.29 µM] (inactive) | – |
| Nc1nc(N)nc(CC(=O)O)n1 | -10.1% [at 11.4 µM] (inactive) | – |
| FC(F)(F)c1ccccc1-c1nccc(N2CCNCC2)n1 | – | inactive |
| CCc1cccc(CC)c1NC(=O)CN(CC(=O)O)CC(=O)O | – | inactive |
| CCOc1ccc2c(c1)nc(SCC(=O)c1ccc(Br)s1)n2C | – | 6.31 µM (active) |
| N[C@@H](C(=O)O)c1cc(O)ccc1Cl | – | 15.8 µM (active) |
| O=c1cc(N2CCCCC2)c(-c2ccccc2)nn1Cc1ccccc1Cl | – | 10 µM (active) |
| COC(=O)CSC(C(=O)Nc1ccc(C)c(C)c1)c1ccccc1 (configuration not stated) | – | 3.98 µM (active) |
| Cc1ccc(C(=O)O)cc1N1C(=O)c2cccc3cc(Br)cc(c23)C1=O | 19.6% [at 2.29 µM] (inactive) | – |
| Cc1ccccc1Oc1ccc(-c2nc(N)nc(N)n2)cc1 | – | inactive |
| CCCOc1cccc(-c2cc(-c3n[nH]c(=S)n3CC)c3ccccc3n2)c1 | – | 10 µM (active) |
| Nc1nc(SCc2ccccc2[N+](=O)[O-])c2[nH]cnc2n1 | – | 3.16 µM (active) |
| O=C(O)c1cccnc1 | – | inactive |
